Shown is part of a subset that was picked to be rich in hits.
ERK EGF inh = blocks ERK signaling stimulated by EGF. HEK293-V1b, EGF-stimulated phospho-ERK AlphaScreen. Potency, µM (titrated, usually from 11.5 µM), without a hit: at the highest dose activity change, negative = inhibition, most hits filed as inhibitors. actives 0.41% (n = 130,000). AID 1454;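 note: potency is the fitted concentration of half-maximal effect; plate controls were stimulated vehicle wells for no effect and unstimulated vehicle basal for full effect; nearly all actives have a fitted effect of over 55% in size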
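Phospho-ERK1/2 measured by AlphaScreen (SureFire) after 5 min 25 nM EGF stimulation of V1b-expressing HEK293 cells preincubated 30 min at 37C with titrated compounds; data scaled to DMSO and EGF controls, Hill-fitted AC50.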
ERK pERK EGF = reduces EGF-stimulated ERK phosphorylation in HEK293 cells; shares compounds with ERK EGF inh; HEK293 EGF-stimulated ERK phosphorylation, AlphaScreen; Potency, µM (top dose mostly 57.5 µM), without a hit: at the top dose activity change, negative = inhibition, hits mostly inhibitors; actives 60% (n = 60); AID 1725
c-Raf inh = blocks human c-Raf kinase activity; shares compounds with ERK EGF inh; c-Raf kinase inhibition, homogeneous biochemical assay; activity change, negative = inhibition, % at 76.9 µM; 70 tested, under 10 active; AID 1728
Target sequence (P04049 whole entry, looked up): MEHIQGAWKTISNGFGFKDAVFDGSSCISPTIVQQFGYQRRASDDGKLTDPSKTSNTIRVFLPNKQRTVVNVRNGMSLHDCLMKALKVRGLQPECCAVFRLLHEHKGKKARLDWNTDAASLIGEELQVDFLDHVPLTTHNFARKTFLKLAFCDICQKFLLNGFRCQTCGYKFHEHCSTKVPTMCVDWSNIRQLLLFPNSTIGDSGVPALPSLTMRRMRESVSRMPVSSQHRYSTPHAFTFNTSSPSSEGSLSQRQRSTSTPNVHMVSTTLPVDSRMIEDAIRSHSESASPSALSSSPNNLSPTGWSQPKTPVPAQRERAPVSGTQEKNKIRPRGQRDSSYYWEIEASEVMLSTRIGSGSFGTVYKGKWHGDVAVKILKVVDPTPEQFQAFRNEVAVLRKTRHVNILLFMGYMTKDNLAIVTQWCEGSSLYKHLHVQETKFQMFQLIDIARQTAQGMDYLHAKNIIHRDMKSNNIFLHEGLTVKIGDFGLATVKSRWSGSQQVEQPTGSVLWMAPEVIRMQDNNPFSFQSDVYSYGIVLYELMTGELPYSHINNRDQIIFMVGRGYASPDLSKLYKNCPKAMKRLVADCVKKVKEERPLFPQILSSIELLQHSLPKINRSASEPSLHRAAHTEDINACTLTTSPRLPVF
MEK1 kinase inh = MEK1 (human) kinase inhibition. shares compounds with ERK EGF inh. AID 1732. Potency, µM (doses to about 76.9 µM), for inactives: at the highest dose activity change, negative = inhibition, most hits filed as inhibitors. homogeneous MEK kinase activity assay, ERK pathway. 70 tested, under 10 active
Starred values were filed as active, the others as inactive; ? = inconclusive; . = not tested or not shown; [ ] = another dose, or the depositor's remark. Calls come from the whole dose curve; as a rule, active = well fitted curve in the direction sought with a large enough effect; inconclusive = small, poorly fitted or top-dose-only effect, or another doubt; inactive = no such curve, though single readings can be large; an effect the other way counts as inactive or inconclusive.

SMILES	ERK EGF inh	others
CS(=O)(=O)CCNCc1nc(-c2ccc3ncnc(Nc4ccc(OCc5cccc(F)c5)c(Cl)c4)c3c2)cs1	1µM*	ERK pERK EGF=0.708µM*;c-Raf inh=-9.6;MEK1 kinase inh=-13.2%
COc1ccc(-c2cc(=O)c3c(O)cc(O[C@H]4OC(COC5OC(C)C(O)C(O)[C@H]5O)C(O)C(O)C4O)cc3o2)cc1O (some centres not stated)	3.7%
O=Nc1c(-c2c(O)[nH]c3cc(Br)ccc23)[nH]c2ccccc12	28.2µM*
CO[C@@H]1C[C@H](O[C@H]2[C@@H](C)[C@H](O[C@@H]3O[C@@H](C)C[C@@H](N(C)C)[C@@H]3OC(C)=O)[C@H](C)C[C@]3(CO3)C(=O)[C@H](C)[C@H](OC(C)=O)[C@H](C)[C@H](C)OC(=O)[C@@H]2C)O[C@H](C)[C@@H]1OC(C)=O	8.8%[25.7 µM]
COc1cc2ncnc(NCc3cccc(Cl)c3)c2cc1OC	0.447µM*	ERK pERK EGF=1.78µM*;c-Raf inh=?;MEK1 kinase inh=1.3%
N=C(C[C@@H](O)COc1ccccc1-c1ccccc1)N1CCCCC1	-1.1%
COC(=O)c1ccc(C(NC(=O)OCc2ccccc2)/C(C)=C/[C@@H](C)C(=O)NCc2nc3ccccc3s2)cc1 (some centres not stated)	-2.6%
COc1cc2ncnc(NCCCN3CCOCC3)c2cc1OC	13.9%[57.5 µM]
COc1ccc2c(c1)O[C@@H]1c3ccc(OC)cc3OCC21 (some centres not stated)	2.3%
Cn1cccc1C(=O)N1CCC2(CC1)CN(c1ccccn1)C2	0.8%
CC(C)=CCc1c(O)cc2occ(-c3ccc4c(c3)OCO4)c(=O)c2c1O	22.4µM*
COc1ccc(NC2=C(c3ccc(OC)cc3)C(=O)c3ccccc32)cc1	3.4%
Cc1cc(N/N=C/c2ccc(O)cc2O)nc(-n2nc(C)cc2C)n1	-2.8%
N#Cc1ccc(CN2CCC3(CC2)CCN(S(=O)(=O)c2ccccc2)CC3)cc1	5.8%
CC(C)(C)C(=O)NC(NC(=O)C(C)(C)C)c1ccc([N+](=O)[O-])cc1	-5.8%
CC(=O)Nc1ccc(NC2=C(Cl)C(=O)c3ccccc3C2=O)cc1	22.0%
CCOC(=O)c1ccc(Nc2ncnc3ccccc23)cc1	-7.4%
CN(C)Cc1ccccc1-c1cncnc1Nc1ccc(F)cc1	11.6%
O=C1C(Cl)=C(NCCN2CCCCC2)C(=O)c2ccccc21	5.3%
COc1cccc(-c2ccc3ncnc(NCc4ccccc4OC)c3c2)c1	18.1%
c1ccc(C(c2ccccc2)N2CC[C@@]3(CCCNC3)C2)cc1	-3.2%
COc1ccc(CNc2ncnc3c2[nH]c2cc(OC)c(OC)cc23)cc1	-6.0%[57.5 µM]
CC1CC2C3CC(F)C4=CC(=O)C=C[C@@]4(C)[C@@]3(F)C(O)C[C@]2(C)[C@]1(O)C(=O)COC(=O)C(C)(C)C (some centres not stated)	12.5%
CCCNC(=O)c1noc2c1CCc1ccccc1-2	9.2%
CN(C)c1ccc(-c2ccc3ncnc(NCc4ccccc4)c3c2)cc1	8.91µM*	ERK pERK EGF=11.2µM*;c-Raf inh=?;MEK1 kinase inh=0.0%
SMILES	ERK EGF inh	others
Cc1cc(-c2ccccc2)n(-c2cc(N/N=C/c3ccccc3O)ncn2)n1	10µM*	ERK pERK EGF=?;c-Raf inh=-7.3;MEK1 kinase inh=-17.5%
C[C@@H]1C[C@H](OC(=O)[C@@H](O)c2ccccc2)CC(C)(C)N1C	4.4%[25.7 µM]
Cc1ccc(-c2csc(N/N=C/c3ccco3)n2)c(C)c1	6.5%
NNc1nc(-c2ccccc2)c2ccccc2n1	-9.5%
O=C1/C(=C/c2ccncc2)SC(=S)N1Nc1ccccc1	-2.7%[57.5 µM]
N[C@H](C(=O)O)[C@@H]1[C@@H](C(=O)O)C1(F)F	-3.2%
COc1ccccc1N1CCN(C(=O)/C=C/c2cccc([N+](=O)[O-])c2)CC1	-9.2%[57.5 µM]
C=C[C@@]1(C)CC(=O)[C@@]2(O)[C@@]3(C)[C@@H](O)CCC(C)(C)[C@@H]3[C@H](O)[C@H](OC(C)=O)[C@@]2(C)O1	-5.3%	ERK pERK EGF=-9.3%;c-Raf inh=-3.2;MEK1 kinase inh=-6.7%
CCN(CC)S(=O)(=O)c1cccc(NC(=O)c2ccc(Br)cc2)c1	14.1µM*
COC(=O)[C@@]1(Cc2ccc(OC)cc2)[C@H]2c3cc(C(=O)N(C)C)n(Cc4cc(C)n(C)n4)c3C[C@H]2CN1C(=O)c1ccccc1	-11.4%
COc1cccc(-c2coc3ccc(Br)cc3c2=O)c1	-2.5%
CN1/C(=C/C(=O)C2CC2)C(C)(C)c2ccccc21	11.4%
O=C(O)c1ccccc1C(=O)c1ccc(N2CCCC2)c([N+](=O)[O-])c1	-1.0%
N#Cc1ccc(CN2CCC3(CC2)CCN(C(=O)c2csnn2)CC3)cc1	-1.4%
CCCCC1=CC2=C(OC(C)=O)C(=O)C(C)(OC(=O)C3CCCC3)C(=O)C2=CO1 (configuration not stated)	-8.8%
COc1cc2c(cc1OC)C(C(=O)c1ccc(OC)c(OC)c1O)=NCC2	-0.9%
Cc1csc2c(N3CCN(C(=O)NC(C)(C)C)CC3)ncnc12	6.8%[57.5 µM]
CC(=O)N1CCC(=NNc2nc3ccccc3s2)CC1	?	ERK pERK EGF=?;c-Raf inh=?;MEK1 kinase inh=-3.9%
CC(C)c1ccccc1NC(=O)COC(=O)c1ccc(Cl)c(S(=O)(=O)N2CCCCCC2)c1	-8.3%
CC(Nc1ncnc2nc[nH]c12)c1ccccc1 (configuration not stated)	1.3%
Nc1nc(-c2ccccc2)c(N=Nc2cccc3ccccc23)s1	20µM*
COc1cccc(Nc2nc3ccc(OC)cc3s2)c1	5.9%
O=[N+]([O-])c1cc(C(F)(F)F)cc([N+](=O)[O-])c1NCCCN1CCOCC1	-0.6%
O=C1c2ccc(O)c(O)c2C(=O)c2c(O)ccc(O)c21	7.94µM*	ERK pERK EGF=10µM*;c-Raf inh=?;MEK1 kinase inh=?
COc1ccc(Nc2c(C)cccc2C)cc1	4.7%
SMILES	ERK EGF inh	others
COc1ccc2c(c1)OCC(Cc1ccc(OC)c(O)c1)C2=O (configuration not stated)	6.6%
O=C(Nc1ccccc1)N1CCC2(CC1)CCN(S(=O)(=O)c1ccccc1)CC2	4.2%
Cc1ccc2nc(=O)c(NNc3ccccc3)cnc2c1	14.1µM*	c-Raf inh=-16.0;MEK1 kinase inh=3.8%
CC(=O)Nc1c(O)c2ccccc2[nH]c1=O	2.0%
COc1ncc2nc(C)c(=O)n(CCC#N)c2n1	-9.7%
COc1cccc(Cn2c(=O)c(-c3cccc(C#N)c3)nc3cnc(Nc4ccccc4)nc32)c1	-3.6%
Cc1ccc2c(c1)c(C)c(C)n2CC(O)CN1CCOCC1 (configuration not stated)	-2.4%
COC(=O)c1sccc1NC(=O)Nc1cccc(C(C)=O)c1	2.3%
COC(=O)N1CCC2(CCN(Cc3nccs3)CC2)CC1	-6.8%
CCN(C(=O)C(C)Cl)c1ccccc1 (configuration not stated)	-1.7%
COc1ccc(Oc2ncc3nc(-c4ccccc4)c(=O)n(Cc4cccs4)c3n2)cc1	4.8%
CN(C)S(=O)(=O)c1cccc(NC(=O)c2cncc(Br)c2)c1	3.9%
O=C(Nc1cccc(F)c1)N1CC[C@@]2(CCCN(C(=O)c3ccncc3)C2)C1	-7.5%
CN(C)/C=C1/C(=O)N(c2ccc([N+](=O)[O-])cc2)N=C1c1ccccc1	-5.7%
Cc1nc2ccccc2nc(=O)c1NNc1ccccc1	.	ERK pERK EGF=14.1µM*;c-Raf inh=-5.9;MEK1 kinase inh=-2.2%

Screens from PubChem BioAssay.
